Source: PubChem BioAssay (Tox21)
Records with an inconclusive call do not appear. Activity calls are given as the source filed them. Unless noted, calls follow the shape of the dose curve; as a rule, active = well fitted curve in the direction sought with a large enough effect in the repeat runs; inconclusive = weak or mixed curves; inactive = no such curve, though single readings can be large; an effect the other way counts as inactive or inconclusive.

Experiments:
[1] = A CellTox Green Cytotoxicity Assay to monitor cytotoxicity in HEK293 cells - 32 hour (AID 1224881); also: nearly all actives have a fitted effect of over 40% in size
Outline: (§1)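 Fluorescence intensity, read at 0, 8, 16, 24, 32 and 40 h of compound treatment, reflected dye binding to DNA of dead HEK293 cells; compounds (23 nL, DMSO) were added 5 h after plating cells with reagent.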

[2] = A CellTox Green Cytotoxicity Assay to monitor cytotoxicity in HepG2 cells - 32 hour (AID 1224883); also: nearly all actives have a fitted effect of over 50% in size
Outline: (§2)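 Using 1536-well format, dye-containing HepG2 suspension was seeded, allowed 5 h at 37 C/5% CO2, dosed by pintool with compounds, positive and negative controls, and imaged for fluorescence across 40 h.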

[3] = A CellTox Green Cytotoxicity Assay to monitor cytotoxicity in HEK293 cells - 8 hour (AID 1224884); also: nearly all actives have a fitted effect of over 35% in size
Outline: as §1

[4] = qHTS RealTime-Glo MT Cell Viability Assay in HepG2 cells - 16 hour (AID 1224885); also: nearly all actives have a fitted effect of over 50% in size
Outline: (§3)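 Compound treatment began 5 h after plating HepG2 cells (600/well) with NanoLuc luciferase and prosubstrate. Plates stayed at 37 C for 40 h; luminescence was captured at six time points, 0 h through 40 h.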

[5] = qHTS RealTime-Glo MT Cell Viability Assay in HEK293 cells - 24 hour (AID 1224886); also: top concentration of the series differs between compounds; nearly all actives have a fitted effect of over 50% in size
Outline: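 Quantitative high-throughput screen of the Tox21 10K library in HEK293: cells and RealTime-Glo reagents plated together, compound added at 5 h, luminescence monitored through 40 h at 37 C.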

[6] = qHTS RealTime-Glo MT Cell Viability Assay in HEK293 cells - 8 hour (AID 1224887); also: nearly all actives have a fitted effect of over 50% in size; also: potency is read from the fitted curve at half-maximal effect
Outline: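 Viable HEK293 cells reduce a cell-permeant prosubstrate; the product diffuses out and is consumed by NanoLuc in the medium to give light. Compounds went in after a 5 h incubation and plates were read over the treatment course.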

[7] = A CellTox Green Cytotoxicity Assay to monitor cytotoxicity in HEK293 cells - 16 hour (AID 1224888); also: nearly all actives have a fitted effect of over 35% in size
Outline: as §1

[8] = qHTS RealTime-Glo MT Cell Viability Assay in HepG2 cells - 0 hour (AID 1224889); also: nearly all actives have a fitted effect of over 50% in size
Outline: as §3

[9] = A CellTox Green Cytotoxicity Assay to monitor cytotoxicity in HepG2 cells - 8 hour (AID 1224890); also: nearly all actives have a fitted effect of over 45% in size
Outline: as §2

[10] = qHTS assay to identify small molecule antagonists of the estrogen receptor alpha (ER-alpha) signaling pathway using the BG1 cell line in the presence of 0.1 nM 17-beta-estradiol - cell viability counter screen (AID 1259241); also: nearly all actives have a fitted effect of over 40% in size
Outline: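 Cells were plated and left 24 hr, compounds in DMSO were pinned in, 17beta-estradiol was added to 0.1 nM final, and after 22 hr CellTiter-Fluor reagent was added for 30 min before fluorescence was read.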

[11] = qHTS assay to identify small molecule antagonists of the androgen receptor (AR) signaling pathway using the MDA cell line in the presence of 0.5 nM R1881 - cell viability counter screen (AID 1259242); also: nearly all actives have a fitted effect of over 45% in size
Outline: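 Viability of MDA-kb2 cells was multiplexed with the luciferase AR readout; after 16 hr with compounds and R1881 at 0.5 nM final, CellTiter-Fluor fluorescence was recorded.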

[12] = biological target: Androgen receptor (Homo sapiens) (UniProt P10275); experiment: qHTS assay to identify small molecule antagonists of the androgen receptor (AR) signaling pathway using the MDA cell line in the presence of 0.5 nM R1881 (AID 1259243); also: nearly all actives have a fitted effect of over 50% in size
Outline: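 Reporter cells cultured without CO2 receive test chemicals, then 0.5 nM R1881 final; after 16 hr at 37C, ONE-Glo is added and light output recorded.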

[13] = biological target: Estrogen receptor (Homo sapiens) (UniProt P03372); experiment: qHTS assay to identify small molecule antagonists of the estrogen receptor alpha (ER-alpha) signaling pathway using the BG1 cell line in the presence of 0.1 nM 17-beta-estradiol (AID 1259244); also: nearly all actives have a fitted effect of over 50% in size; also: potency is read from the fitted curve at half-maximal effect
Outline: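 Estradiol at 0.1 nM (final) stimulates the endogenous ER-alpha of VM7Luc4E2 cells carrying an ERE-driven luciferase; compounds are co-incubated 22 h at 37C and luciferase output quantified by luminescence.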

[14] = qHTS assay to identify small molecule HDAC inhibitors (AID 1259364);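 also: wild-type HCT-116 cells with endogenous class I/II HDAC activity; top concentration of the series differs between compounds; nearly all actives have a fitted effect of over 45% in size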
Outline: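 Read-out: luminescence of HDAC-Glo I/II reagent, 30 min RT, reflecting class I/II deacetylase activity in whole HCT-116 cells pre-exposed 2 h to DMSO-dissolved compounds.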

[15] = qHTS assay to identify small molecule HDAC inhibitors - cell viability counter screen (AID 1259365)
Outline: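 Counter screen in wild-type HCT-116 cells: compounds dissolved in DMSO are pin-transferred onto overnight-plated cells and left 2hr at 37C. ATP-based CellTiter-Glo luminescence then measures viable cells.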

[16] = qHTS assay to identify small molecule agonists of the sonic hedgehog signaling (Shh) pathway - cell viability counter screen (AID 1259366); also: nearly all actives have a fitted effect of over 50% in size
Outline: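 Cells are plated at 2,000 per well and left 4hr at 37C, 5% CO2 before compound addition. After 23hr of treatment, CellTiter-Fluor reagent is added for 1hr at 37C and fluorescence is measured.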

[17] = qHTS assay to identify small molecule antagonists of the sonic hedgehog signaling (Shh) pathway - cell viability counter screen (AID 1259367); also: nearly all actives have a fitted effect of over 55% in size
Outline: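 Using CellTiter-Fluor, viability of Gli1-Luc reporter 3T3 cells is read by fluorescence in the wells used for the Shh luciferase assay. Treatment lasts 23 hr with conditioned medium, then reagent 1 hr at 37C.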

[18] = qHTS assay to identify small molecule agonists of the sonic hedgehog signaling (Shh) pathway (AID 1259368; calls by dose curve;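 also: NIH/3T3-derived 3T3Gli1-Luc cells carrying a stable Gli1-driven firefly luciferase reporter; series mostly up to about 92 µM; nearly all actives have a fitted effect of over 15% in size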)
Outline: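 A Gli1 transcriptional response element controlled firefly luciferase in 3T3Gli1-Luc cells. Compounds and a positive control were added 4 hr after plating, and cells were incubated a further 24 hr at 37 C before luminescence detection.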

[19] = A CellTox Green Cytotoxicity Assay to monitor cytotoxicity in HepG2 cells - 0 hour (AID 1224882); also: nearly all actives have a fitted effect of over 35% in size
Outline: as §2

[20] = qHTS assay to identify small molecule phospholipidosis (PLD) inducers (AID 1259344; active = well fitted curve in the direction sought with a large enough effect; an effect the other way counts as inactive or inconclusive)
Outline: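 Fluorescent phospholipid staining (LipidTOX Red) measured by automated microscopy in fixed HepG2 cells after 24 h treatment; nuclei counterstained with Hoechst 33342; amiodarone as reference inducer.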
% is scaled to controls: 0 for no effect and ±100 for the full control effect.

Sequence of Androgen receptor (Homo sapiens) (P10275 whole entry, looked up): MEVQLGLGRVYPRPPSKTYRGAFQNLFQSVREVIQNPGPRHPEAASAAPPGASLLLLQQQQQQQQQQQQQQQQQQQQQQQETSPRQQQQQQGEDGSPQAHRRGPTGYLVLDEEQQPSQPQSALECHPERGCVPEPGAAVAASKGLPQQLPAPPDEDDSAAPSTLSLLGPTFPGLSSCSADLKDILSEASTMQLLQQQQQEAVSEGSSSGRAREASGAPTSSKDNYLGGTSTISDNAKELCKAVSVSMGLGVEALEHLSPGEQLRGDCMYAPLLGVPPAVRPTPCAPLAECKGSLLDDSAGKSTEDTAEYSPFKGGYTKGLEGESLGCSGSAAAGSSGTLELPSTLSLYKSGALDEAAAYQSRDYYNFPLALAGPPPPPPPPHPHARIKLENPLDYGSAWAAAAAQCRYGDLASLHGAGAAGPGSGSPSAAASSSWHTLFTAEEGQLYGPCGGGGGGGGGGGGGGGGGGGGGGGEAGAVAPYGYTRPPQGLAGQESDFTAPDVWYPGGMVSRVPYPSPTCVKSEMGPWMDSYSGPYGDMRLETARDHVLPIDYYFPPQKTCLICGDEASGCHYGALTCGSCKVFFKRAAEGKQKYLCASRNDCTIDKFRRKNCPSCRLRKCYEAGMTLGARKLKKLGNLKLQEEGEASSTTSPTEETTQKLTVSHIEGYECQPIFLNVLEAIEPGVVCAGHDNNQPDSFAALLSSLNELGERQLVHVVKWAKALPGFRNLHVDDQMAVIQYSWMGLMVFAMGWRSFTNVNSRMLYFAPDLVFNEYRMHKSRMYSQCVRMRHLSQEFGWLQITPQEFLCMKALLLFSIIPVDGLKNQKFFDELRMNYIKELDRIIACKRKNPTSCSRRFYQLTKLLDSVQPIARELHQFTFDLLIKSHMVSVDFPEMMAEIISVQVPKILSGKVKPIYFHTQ
Sequence of Estrogen receptor (Homo sapiens) (P03372 whole entry, looked up): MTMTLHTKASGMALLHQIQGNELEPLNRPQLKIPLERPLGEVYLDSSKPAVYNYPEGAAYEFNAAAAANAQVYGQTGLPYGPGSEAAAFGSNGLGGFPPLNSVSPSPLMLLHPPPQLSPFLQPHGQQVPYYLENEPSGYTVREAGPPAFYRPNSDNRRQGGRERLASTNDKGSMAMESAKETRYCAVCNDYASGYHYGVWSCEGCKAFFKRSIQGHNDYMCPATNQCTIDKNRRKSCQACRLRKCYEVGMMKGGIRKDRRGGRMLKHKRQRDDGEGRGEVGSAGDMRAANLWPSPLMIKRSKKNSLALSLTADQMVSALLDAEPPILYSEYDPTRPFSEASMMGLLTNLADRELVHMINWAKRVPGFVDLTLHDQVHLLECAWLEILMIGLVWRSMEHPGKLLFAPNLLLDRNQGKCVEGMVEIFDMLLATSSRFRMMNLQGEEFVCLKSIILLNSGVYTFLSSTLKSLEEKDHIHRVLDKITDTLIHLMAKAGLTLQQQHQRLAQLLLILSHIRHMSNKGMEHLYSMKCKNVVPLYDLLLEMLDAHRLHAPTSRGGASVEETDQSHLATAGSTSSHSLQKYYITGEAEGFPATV

Clc1ccccc1N1CCNCC1
inactive: Potency [1] | Potency [2] | Potency [3] | Potency [4] | Potency [5] | Potency [6] | Potency [7] | Potency [8] | Potency [9] | outcome [10] | outcome [11] | Potency [12] | Potency [13] | Potency [14] | outcome [15] | Potency [16] | Potency [17] | outcome [18]

CC(C)CP(=S)(S)CC(C)C
inactive: Potency [1] | Potency [2] | Potency [3] | Potency [4] | Potency [5] | Potency [6] | Potency [7] | Potency [8] | Potency [9] | outcome [11] | Potency [13] | Potency [14] | outcome [15] | Potency [16] | outcome [18]

c1ccc(N2CCNCC2)cc1
inactive: Potency [1] | Potency [2] | Potency [3] | Potency [4] | Potency [5] | Potency [6] | Potency [7] | Potency [8] | Potency [9] | outcome [10] | outcome [11] | Potency [12] | Potency [14] | outcome [15] | Potency [16] | Potency [17] | outcome [18]

O=C1OC(=O)C2C1C1(Cl)C(Cl)=C(Cl)C2(Cl)C1(Cl)Cl (configuration not stated)
inactive: Potency [1] | outcome [19] | Potency [3] | Potency [4] | Potency [6] | Potency [7] | outcome [10] | outcome [11] | Potency [13] | Potency [14] | outcome [15] | outcome [18]

CN1CCN(C(=O)O[C@H]2c3nccnc3C(=O)N2c2ccc(Cl)cn2)CC1
inactive: Potency [1] | Potency [2] | Potency [3] | Potency [4] | Potency [5] | Potency [6] | Potency [7] | Potency [8] | Potency [9] | outcome [11] | outcome [20] | Potency [14] | outcome [15] | Potency [16] | Potency [17] | outcome [18]

CN/C(=N\[N+](=O)[O-])NCC1CCOC1 (configuration not stated)
inactive: Potency [1] | Potency [2] | Potency [3] | Potency [4] | Potency [5] | Potency [6] | Potency [7] | Potency [8] | Potency [9] | outcome [10] | outcome [11] | Potency [14] | outcome [15] | Potency [16] | Potency [17] | outcome [18]

CCCCN(CCCCO)N=O
inactive: Potency [1] | Potency [2] | Potency [3] | Potency [4] | Potency [5] | Potency [6] | Potency [7] | Potency [8] | outcome [11] | Potency [14] | outcome [15] | Potency [16] | outcome [18]

N#Cc1c(Cl)cccc1Cl
inactive: Potency [1] | outcome [19] | Potency [3] | Potency [4] | Potency [6] | Potency [7] | Potency [9] | outcome [10] | outcome [11] | Potency [13] | Potency [14] | outcome [15] | Potency [16] | Potency [17] | outcome [18]

CCCCc1c(C)nc(NCC)[nH]c1=O
inactive: Potency [1] | outcome [19] | Potency [3] | Potency [4] | Potency [7] | Potency [8] | outcome [11] | Potency [13] | Potency [14] | outcome [15] | Potency [16] | Potency [17] | outcome [18]
active: Potency [6] 21.9 µM

COc1cc(OC)nc(Sc2cccc(Cl)c2C(=O)O)n1
inactive: Potency [1] | Potency [2] | Potency [3] | Potency [4] | Potency [5] | Potency [6] | Potency [7] | Potency [8] | Potency [9] | outcome [10] | outcome [11] | Potency [14] | outcome [15] | Potency [16] | Potency [17] | outcome [18]

CC1COC2(c3ccccc3Cl)c3cc(Cl)ccc3NC(=O)CN12 (configuration not stated)
inactive: Potency [1] | outcome [19] | Potency [3] | Potency [4] | Potency [6] | Potency [7] | Potency [8] | outcome [10] | outcome [11] | Potency [12] | Potency [14] | outcome [15] | Potency [16] | Potency [17]

CC(CC(C#N)(c1ccccc1)c1ccccc1)N(C)C (configuration not stated)
inactive: Potency [1] | outcome [19] | Potency [3] | Potency [4] | Potency [6] | Potency [7] | Potency [8] | outcome [11] | Potency [14] | outcome [15] | outcome [18]

CCCSP(=S)(OCC)Oc1ccc(Cl)cc1Cl (configuration not stated)
inactive: Potency [1] | outcome [19] | Potency [3] | Potency [4] | Potency [5] | Potency [6] | Potency [7] | outcome [11] | Potency [13] | Potency [14] | outcome [15] | Potency [16] | Potency [17] | outcome [18]

CCSC(=O)N(CC)C1CCCCC1
inactive: outcome [19] | Potency [2] | Potency [3] | Potency [4] | Potency [5] | Potency [6] | Potency [7] | Potency [9] | outcome [10] | outcome [11] | Potency [13] | Potency [14] | outcome [15] | Potency [16] | Potency [17] | outcome [18]

O=C(O)c1cccc(Cl)c1
inactive: Potency [1] | Potency [2] | Potency [3] | Potency [4] | Potency [5] | Potency [6] | Potency [8] | Potency [9] | outcome [10] | outcome [11] | Potency [13] | Potency [14] | outcome [15] | Potency [16] | outcome [18]

CCc1cc2c(s1)-n1c(C)nnc1CN=C2c1ccccc1Cl
active: Potency [13] 18.8 µM
inactive: outcome [19] | Potency [2] | Potency [4] | Potency [6] | Potency [8] | Potency [9] | outcome [10] | outcome [11] | PLD induction [20] -2.33% [at 1.53 µM] | Potency [14] | outcome [15] | Potency [17]

C[C@]12CC[C@H]3[C@@H](CC=C4C[C@@H](O)CC[C@@]43C)[C@@H]1CC[C@@H]2O
inactive: Potency [1] | Potency [2] | Potency [3] | Potency [4] | Potency [6] | Potency [7] | Potency [8] | Potency [9] | outcome [10] | outcome [11] | outcome [20] | Potency [14] | outcome [15] | Potency [16] | Potency [17] | outcome [18]

CNC(=O)Oc1c(C(C)(C)C)cc(C)cc1C(C)(C)C
inactive: outcome [19] | Potency [2] | Potency [3] | Potency [4] | Potency [5] | Potency [6] | Potency [7] | Potency [8] | outcome [10] | outcome [11] | Potency [12] | Potency [14] | outcome [15] | Potency [16] | Potency [17] | outcome [18]
